Among the data in PubChem BioAssay (NCI) are growth values, retold here.

Structures are written as SMILES. About 83,000 compounds went through this panel and 20% of them were active in at least one assay; those are over-represented in the sample as a whole.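 Percent growth is the endpoint: 0 to 100 indicates growth inhibition (40 means 60% inhibition), 0 means no net growth, and negative values indicate cell death.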 Unmarked numbers belong to inactive results. Activity calls are given as the source filed them. How the source made its calls: active means growth percent below 10; inactive means the rest.

Some test systems named below: DU-145 prostate; K-562 leukemia; MALME-3M melanoma; MDA-MB-231 breast; RXF 393 renal; SF-268 CNS; SF-295 CNS; SF-539 CNS; UACC-257 melanoma; M14 melanoma; HCT-15 colon; HT29 colon; SNB-75 CNS; SNB-19 CNS; U251 CNS; SK-MEL-5 melanoma; UACC-62 melanoma; LOX IMVI melanoma; SK-MEL-28 melanoma.
Test in all cases: NCI-60 one-dose screen, 48 h (100 = growth as untreated, 0 = no growth, -100 = all killed)
Common to all, as to details: 10 µM unless noted

For the compound `c1csc(C2=NN3C(C2)c2ccccc2OC3c2ccncc2)c1` (configuration not stated), the growth was 97% with DU-145 prostate; 99.2% in the assay on K-562 leukemia; 86.9% in the assay on MALME-3M melanoma; 89.1% in the assay with MDA-MB-231 breast; 105% in the assay with RXF 393 renal; 89.5% in the assay with SF-268 CNS. The growth in the assay with SF-295 CNS was 96.1%; in the assay on SF-539 CNS, 96.7%; with UACC-257 melanoma it was 96.5%; in the assay on M14 melanoma, 105%; with HCT-15 colon, 95.5%; in the assay with HT29 colon it was 107%. Moreover, the growth was 82.2% in the assay with SNB-75 CNS; 90.5% with SNB-19 CNS; 91.5% in the assay with U251 CNS; 92.7% in the assay with SK-MEL-5 melanoma; 94.1% in the assay on UACC-62 melanoma; 89.3% with LOX IMVI melanoma. For the same compound, the growth with SK-MEL-28 melanoma is 107%.
As for `O=C1c2ccccc2C(=O)c2c1ccc1[nH]c(-c3cccs3)nc21`, the growth was 88.9% in the assay on DU-145 prostate; 80.7% in the assay with K-562 leukemia; 81.9% in the assay with MALME-3M melanoma; 70.9% in the assay on MDA-MB-231 breast; 81% in the assay on RXF 393 renal; 87.6% in the assay with SF-268 CNS. Further, the growth with SF-295 CNS was 120%; with SF-539 CNS, 77.5%; with UACC-257 melanoma, 87.5%; in the assay on M14 melanoma, 106%; in the assay on HCT-15 colon it was 89.8%; with HT29 colon, 107%. Moreover, the growth is 98.9% with SNB-75 CNS; 100% in the assay with SNB-19 CNS; 72.7% in the assay with U251 CNS; 85% in the assay on SK-MEL-5 melanoma; 85.5% in the assay with UACC-62 melanoma; 79.2% with LOX IMVI melanoma. The growth with SK-MEL-28 melanoma was 127%.
As to `CN(C)S(=O)(=O)c1cccc(-c2nc3sc4c(c3c(=O)[nH]2)CCCC4)c1`, the growth in the assay on DU-145 prostate was 54.5%; with K-562 leukemia it was 37.9%; in the assay on MALME-3M melanoma, 17.2%; with MDA-MB-231 breast, 34.8%; with RXF 393 renal it was 10.7%; with SF-268 CNS it was 64.9%. Also, the growth is 24.7% with SF-295 CNS; 23% in the assay on SF-539 CNS; 75% in the assay with UACC-257 melanoma; 48% in the assay with M14 melanoma; 115% in the assay on HCT-15 colon; 19.5% in the assay on HT29 colon. Further, the growth is -12.3% (active) with SNB-75 CNS; 53.5% in the assay with SNB-19 CNS; 1.85% (active) with U251 CNS; 77.3% in the assay on SK-MEL-5 melanoma; 71.1% in the assay on UACC-62 melanoma; 174% with LOX IMVI melanoma. Moreover, in the assay on SK-MEL-28 melanoma, the growth is 82.2%.
On to `Nc1ccc(-c2cc3c(NCc4ccccc4)ncnc3s2)cc1`, for which the growth in the assay on DU-145 prostate was 55.8%; in the assay on K-562 leukemia it was 61.8%; in the assay with MALME-3M melanoma, 91.3%; with MDA-MB-231 breast, 86%; with RXF 393 renal it was 74.2%; in the assay with SF-268 CNS, 86.9%. The growth is 83.5% in the assay on SF-295 CNS; 86% in the assay with SF-539 CNS; 85.8% in the assay on UACC-257 melanoma; 103% with M14 melanoma; 82.2% in the assay on HCT-15 colon; 103% with HT29 colon. Also, the growth with SNB-75 CNS was 89.2%; in the assay with SNB-19 CNS, 73.6%; in the assay on U251 CNS, 82.4%; in the assay on SK-MEL-5 melanoma, 55.7%; in the assay on UACC-62 melanoma, 71.8%; with LOX IMVI melanoma, 84.2%. In the assay on SK-MEL-28 melanoma, the growth is 92.3%.
For `Cc1ccc2c(C(C[N+](=O)[O-])c3ccccc3F)c(-c3ccccc3)[nH]c2c1` (configuration not stated), the growth is 66.2% in the assay with DU-145 prostate; 11.8% with K-562 leukemia; 46.1% in the assay on MALME-3M melanoma; 61.4% with MDA-MB-231 breast; 63.6% with RXF 393 renal; 46.7% in the assay with SF-268 CNS. Further, the growth in the assay with SF-295 CNS is 17.6%; in the assay with SF-539 CNS, 52.3%; in the assay on UACC-257 melanoma, 46.9%; with M14 melanoma, 26.2%; in the assay on HCT-15 colon it was 25.7%; with HT29 colon, 6.14% (active). Moreover, the growth with SNB-75 CNS was 24.6%; in the assay with SNB-19 CNS, 49.1%; in the assay on U251 CNS it was 25.3%; in the assay on SK-MEL-5 melanoma it was 48.1%; with UACC-62 melanoma it was 42.4%; in the assay on LOX IMVI melanoma, 36.4%. Besides, the growth in the assay with SK-MEL-28 melanoma was 63%.
In the case of `COC(=O)c1ccc(NC(=O)c2ccc(-c3cccc([N+](=O)[O-])c3)o2)cc1`, the growth with DU-145 prostate was 110%; in the assay on K-562 leukemia, 105%; with MALME-3M melanoma, 90.3%; in the assay on MDA-MB-231 breast, 90.3%; in the assay with RXF 393 renal it was 92.7%; in the assay on SF-268 CNS, 97.6%. The growth is 94.9% with SF-295 CNS; 90.5% in the assay on SF-539 CNS; 102% in the assay with UACC-257 melanoma; 101% with M14 melanoma; 101% in the assay with HCT-15 colon; 103% with HT29 colon. In addition, the growth in the assay with SNB-75 CNS is 82.4%; with SNB-19 CNS, 94.4%; in the assay on U251 CNS, 100%; with SK-MEL-5 melanoma it was 97.8%; in the assay on UACC-62 melanoma, 95.5%; with LOX IMVI melanoma, 96.1%. Further, the growth in the assay with SK-MEL-28 melanoma is 100%.
On to `CCOC(=O)c1sc2nc(-c3cccc(OC)c3)nc(N3CCOCC3)c2c1C`, for which the growth in the assay with DU-145 prostate was 101%; in the assay on K-562 leukemia, 97.2%; in the assay on MALME-3M melanoma it was 117%; with MDA-MB-231 breast it was 95%; with RXF 393 renal, 95.6%; in the assay with SF-268 CNS it was 88.4%. In addition, the growth in the assay on SF-295 CNS was 99.5%; with SF-539 CNS it was 98.8%; in the assay on UACC-257 melanoma, 115%; with M14 melanoma, 120%; in the assay with HCT-15 colon, 96.4%; in the assay on HT29 colon, 89.9%. Besides, the growth in the assay on SNB-75 CNS is 95.3%; in the assay with SNB-19 CNS, 89.1%; in the assay with U251 CNS, 86.9%; in the assay with SK-MEL-5 melanoma it was 85.5%; in the assay on UACC-62 melanoma, 75.6%; in the assay on LOX IMVI melanoma it was 94%. Also, in the assay with SK-MEL-28 melanoma, the growth was 101%.
As to `C#CCOc1ccc2ncnc(N3CCN(C(=O)CCl)CC3)c2c1`, the growth was 102% [8.25 µM] in the assay with DU-145 prostate; 18.9% [8.25 µM] in the assay with K-562 leukemia; 92.4% [8.25 µM] in the assay on MALME-3M melanoma; 95.7% [8.25 µM] with MDA-MB-231 breast; 87.2% [8.25 µM] with RXF 393 renal; 68.7% [8.25 µM] with SF-268 CNS. Besides, the growth in the assay with SF-295 CNS was 109% [8.25 µM]; in the assay on SF-539 CNS, 91.4% [8.25 µM]; in the assay with UACC-257 melanoma it was 90.8% [8.25 µM]; with M14 melanoma, 61.7% [8.25 µM]; in the assay with HCT-15 colon, 58.8% [8.25 µM]; in the assay with HT29 colon, 71.7% [8.25 µM]. Further, the growth with SNB-75 CNS is 101% [8.25 µM]; in the assay with SNB-19 CNS, 95.9% [8.25 µM]; in the assay on U251 CNS, 91.2% [8.25 µM]; in the assay on SK-MEL-5 melanoma, 57.7% [8.25 µM]; with UACC-62 melanoma, 68.2% [8.25 µM]; in the assay on LOX IMVI melanoma, 47.4% [8.25 µM]. For the same compound, in the assay with SK-MEL-28 melanoma, the growth was 98.4% [8.25 µM].
